Most compounds without a hit are left out; they make up all but 4.8% or so of the library.
ssDAF-12 act – S. stercoralis DAF-12 nuclear receptor activators, primary screen, cell-based, luminescence, HEK293, GRIP1 co-expression, lit1-tk-luc. activation, % at 6.8 µM. 1% of 370,000 active. AID 652126, 2013. Nuclear hormone receptor DAF-12 (Strongyloides stercoralis). HEK293 ssDAF-12/GRIP1 lit1-tk-luc reporter; % of 3 µM dafachronic acid response;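 active means activation above the mean over all tested compounds plus 3 SD, cut at about 0.9% in these data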;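 further: 0% = DMSO-only wells and 100% = 3 µM delta7-dafachronic acid wells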
hcDAF-12 act – H. contortus DAF-12 nuclear receptor activators, primary screen, cell-based, luminescence, HEK293, lit1-tk-luc reporter; activation, % at 6.8 µM; 1.4% of 370,000 active; HEK293 hcDAF-12 lit1-tk-luc reporter; 0% DMSO, 100% Δ7-dafachronic acid;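 active means activation above the mean of all tested compounds plus 3 SD, cut at about 5.5% in these data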;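 further: 100% = response to 3 µM Δ7-dafachronic acid high control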
SMARCA2 act – SMARCA2 (BRM) function activators, primary screen, cell-based, luminescence, high throughput; MG213 cells, MMTV-luciferase reporter, dexamethasone, overnight; activation, % at 9.1 µM; 1% of 370,000 active; AID 652017, 2013; in the data active means activation above about 7.8%;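 further: 0% = vehicle wells and 100% = reference activator wells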
DAX1 inh-1 – DAX1 (NR0B1) inhibitors on StAR promoter, primary screen, cell-based, luminescence, SF-1 (NR5A1), full-length DAX-1; HEK293T StAR-luciferase reporter, SF-1/DAX-1 repression relief; inhibition, % at 6.8 µM; 1.1% of 370,000 active; AID 652010, 2013;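 active means inhibition above the mean over all tested compounds plus 3 SD, cut at about 3.6% in these data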;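 further: 0% = DAX-1 cells with DMSO and 100% = cells lacking DAX-1 with DMSO; higher inhibition means more luminescence from relief of DAX-1 repression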
hgDAF12 agonist – H. glycines DAF-12 receptor agonists, primary screen, cell-based, luminescence, HEK293, GAL4 fusion, UAS-luciferase. Nuclear hormone receptor DAF-12 (Heterodera glycines), GAL4 fusion. HEK293 GAL4-hgDAF12 UAS-luciferase reporter, agonist luminescence; normalized to butyrate control. activation, % at 6.8 µM. 1.8% of 370,000 active;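 active means activation above a cutoff set at the mean of all screened compounds plus 3 SD, cut at about 10% in these data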;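 further: 0% = DMSO wells and 100% = sodium butyrate wells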
DAX1 inh-2 – DAX1 (NR0B1) inhibitors, primary screen, cell-based, HEK293, Gal4-DAX1, luciferase luminescence; HEK293 Gal4-DAX1 luciferase reporter; inhibition, % at 6.75 µM; 0.99% of 340,000 active;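 active means inhibition above the mean over all tested compounds plus 3 SD, cut at about 4.2% in these data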;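 further: 0% = DAX1-transfected cells with DMSO and 100% = empty-vector control cells with DMSO; inhibition shows as a rise in luminescence from relieved DAX1 repression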
Target sequence (P51843 207-470 limits assumed): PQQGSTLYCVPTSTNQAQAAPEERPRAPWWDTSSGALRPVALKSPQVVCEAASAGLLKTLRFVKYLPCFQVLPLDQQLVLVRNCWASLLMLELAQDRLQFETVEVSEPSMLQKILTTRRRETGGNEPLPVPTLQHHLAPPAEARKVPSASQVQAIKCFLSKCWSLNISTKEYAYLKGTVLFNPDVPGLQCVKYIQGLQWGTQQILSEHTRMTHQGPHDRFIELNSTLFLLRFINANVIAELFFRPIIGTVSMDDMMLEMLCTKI
* marks the source's active call; other numbers are inactive results.

Screening CCCCc1c(-c2ccccc2OC)ncn1Cc1ccc(C(C)(C)C)cc1 returned ssDAF-12 act -1, hcDAF-12 act -2, SMARCA2 act -10, DAX1 inh-1 -2 and hgDAF12 agonist -4.
`O=c1[nH]c(-c2ccc(O)cc2)nc2scc(-c3cccs3)c12` gave ssDAF-12 act -1, hcDAF-12 act 2, SMARCA2 act 4, DAX1 inh-1 2, hgDAF12 agonist 13* and DAX1 inh-2 1.
Cc1nc2c(sc3nc4c(cc32)COC(C)(C)C4)c(=O)o1 was read as ssDAF-12 act -2, hcDAF-12 act -1, SMARCA2 act -1, DAX1 inh-1 1, hgDAF12 agonist -3 and DAX1 inh-2 1.
For COC(=O)c1ccc(-c2ccc(/C=N/NC(=O)CC3(C)OCCCO3)o2)cc1 the results were ssDAF-12 act 0, hcDAF-12 act 2, SMARCA2 act 7.8*, DAX1 inh-1 -1, hgDAF12 agonist 7 and DAX1 inh-2 3.
For COc1ccccc1N=Nc1[nH]c2ccc(C)cc2c1O the results were ssDAF-12 act 0, hcDAF-12 act 6, SMARCA2 act 7.9*, DAX1 inh-1 0, hgDAF12 agonist 8 and DAX1 inh-2 0.
`Cn1c(CN2CCN(C(=O)c3ccccc3)CC2)nc2cc([N+](=O)[O-])ccc21` gave ssDAF-12 act 0.9*, hcDAF-12 act 0, SMARCA2 act -1, DAX1 inh-1 1, hgDAF12 agonist -3 and DAX1 inh-2 -2.
For CCOC(=O)[C@H]1[C@H]2COc3ccc(Br)cc3[C@H]2N2C(=O)CN(CCc3c[nH]c4ccccc34)C(=O)[C@@]12C the results were ssDAF-12 act 0.9*, hcDAF-12 act 2, SMARCA2 act -5, DAX1 inh-1 0, hgDAF12 agonist -1 and DAX1 inh-2 0.
NC(=O)c1c(N)[nH]c(C(=O)c2ccccc2)c1-c1ccc(Cl)cc1Cl was read as ssDAF-12 act -1, hcDAF-12 act 0, SMARCA2 act 1, DAX1 inh-1 1 and hgDAF12 agonist 1.
For CCOC(=O)[C@]12CCCC=C1N(Cc1ccc(OC)cc1)C(=O)[C@@H]2CC(=O)N1CCN(C(=O)C2CC2)CC1 the results were ssDAF-12 act 1.8*, hcDAF-12 act -1, SMARCA2 act -2, DAX1 inh-1 -2 and hgDAF12 agonist -1.
Screening O=C(Nc1ccc(Cl)cc1)C1=Cc2cc(Cl)ccc2OC1 returned ssDAF-12 act -1, hcDAF-12 act -1, SMARCA2 act 0, DAX1 inh-1 0, hgDAF12 agonist -1 and DAX1 inh-2 -1.
`COc1ccccc1-c1cccc([C@@H]2C[C@H]3[C@H](CON3C)CN2C)c1` gave ssDAF-12 act 0, hcDAF-12 act -1, SMARCA2 act -3, DAX1 inh-1 3.8*, hgDAF12 agonist -2 and DAX1 inh-2 0.
Screening COC(=O)[C@H]1C[C@@]2(n3ccc4ccccc43)c3ccccc3N(S(=O)(=O)c3ccccc3)[C@H]2N1C(=O)CNC1CCCCC1 returned ssDAF-12 act -1, hcDAF-12 act -1, SMARCA2 act -1, DAX1 inh-1 -2 and hgDAF12 agonist -1.
O=C(Nc1nccs1)C1(C(=O)C2CC2)CC(c2ccccn2)=NO1 (stereo unspecified) was read as ssDAF-12 act 1.0*, hcDAF-12 act 3, SMARCA2 act 2, DAX1 inh-1 1 and hgDAF12 agonist 6.
Cc1ccnc(NC(=O)CNC(=O)c2ccc3ccccc3c2)c1 was read as ssDAF-12 act 0, hcDAF-12 act 0, SMARCA2 act 2, DAX1 inh-1 1, hgDAF12 agonist 4 and DAX1 inh-2 2.
`Cc1cc(C)cc(C(=O)OCCCN(C)C2CN(Cc3cn(Cc4ccc([N+](=O)[O-])cc4)nn3)S(=O)(=O)C2)c1` (stereo unspecified) gave ssDAF-12 act -2, hcDAF-12 act -3, SMARCA2 act -2, DAX1 inh-1 -3 and hgDAF12 agonist 0.
`COc1cc(C2C3=C(COC3=O)OC(C)(C)Oc3cc4c(cc32)OCO4)cc(OC)c1OC` (stereo unspecified) gave ssDAF-12 act 0, hcDAF-12 act -1, SMARCA2 act 4, DAX1 inh-1 4.1*, hgDAF12 agonist -5 and DAX1 inh-2 0.
Screening Cn1ncc2c(Nc3ccc4ccccc4c3)ncnc21 returned ssDAF-12 act -2, hcDAF-12 act 2, SMARCA2 act 8, DAX1 inh-1 2, hgDAF12 agonist 12* and DAX1 inh-2 2.
`Cn1cccc1Cc1nnc(SCC(=O)N2CCOCC2)n1-c1ccc(F)cc1` gave ssDAF-12 act -1, hcDAF-12 act -2, SMARCA2 act -2, DAX1 inh-1 -1, hgDAF12 agonist 0 and DAX1 inh-2 4.2*.
For CC1CN(S(=O)(=O)c2ccc(C(=O)Nc3ccc(S(=O)(=O)Nc4nccs4)cc3)cc2)CC(C)O1 (stereo unspecified) the results were ssDAF-12 act -1, hcDAF-12 act 1, SMARCA2 act 1, DAX1 inh-1 2, hgDAF12 agonist -2 and DAX1 inh-2 3.
For O=C(NCCCn1cccn1)c1cc(COc2ccccc2)on1 the results were ssDAF-12 act 0, hcDAF-12 act 2, SMARCA2 act 6, DAX1 inh-1 3, hgDAF12 agonist 8 and DAX1 inh-2 4.2*.
Cc1ccc(NC(=O)C2CCCN(c3ncccn3)C2)cc1F (stereo unspecified) was read as ssDAF-12 act 1, hcDAF-12 act 2, SMARCA2 act 6, DAX1 inh-1 3, hgDAF12 agonist 12* and DAX1 inh-2 1.
For CS(=O)(=O)N(CC(=O)N1CCCCC1)c1ccc2c(c1)OCO2 the results were ssDAF-12 act -2, hcDAF-12 act 0, SMARCA2 act 5, DAX1 inh-1 0, hgDAF12 agonist 1 and DAX1 inh-2 0.
For COc1ccccc1S(=O)Cc1ccc(C(=O)NC2CCCC2)o1 (stereo unspecified) the results were ssDAF-12 act -1, hcDAF-12 act -1, SMARCA2 act 0, DAX1 inh-1 1, hgDAF12 agonist -2 and DAX1 inh-2 5.5*.
For Nn1c(SCC(=O)Nc2cccc3ccccc23)nnc1-c1n[nH]c2c1CCC2 the results were ssDAF-12 act -1, hcDAF-12 act -2, SMARCA2 act -1, DAX1 inh-1 -1 and hgDAF12 agonist 0.
For C[C@@H]1COc2cccc(NC3CC3)c2S(=O)(=O)N1 the results were ssDAF-12 act -1, hcDAF-12 act 0, SMARCA2 act 3, DAX1 inh-1 0 and hgDAF12 agonist 3.

High-throughput results deposited in PubChem by The Scripps Research Institute Molecular Screening Center.
